# Experimental data taken from PubChem BioAssay (EPA / NIEHS).
# Inconclusive results are not listed. The source made the active and inactive calls. Rule for the calls: active = hit-call score of the fitted dose curve at least 0.9, where 1 is the maximum; inconclusive = response in the unintended direction; inactive = score below 0.9.
# Read-out: HMG-CoA synthase (HMGCS2), HMGCS2 (gene 3158)
# Experiment: CLD_HMGCS2_24hr: CellzDirect (CLD) Gene Expression Assay for HMG-CoA synthase (HMGCS2) at 24 hours (AID 2283691)
# Description: CLD_24hr is a cell-based, multiplexed-readout assay that uses hepatocyte, a human liver primary cell, with measurements taken at 24 hours after chemical dosing in a 96-well plate.CLD_HMGCS2_24hr is one of 16 assay component(s) measured or calculated from the CLD_24hr assay. It is designed to make measurements of mRNA induction, a form of inducible reporter, as detected with chemiluminescence signals by Quantitative Nuclease Protection Assay (qNPA) technology.Data from the assay component CLD_HMGCS2_24hr was analyzed at the endpoint, CLD_HMGCS2_24hr, in the positive analysis fitting direction relative to DMSO as the negative control and baseline of activity. Using a type of inducible reporter, gain-of-signal activity can be used to understand changes in the reporter gene as they relate to the gene HMGCS2. Furthermore, this assay endpoint can be referred to as a primary readout. To generalize the intended target to other relatable targets, this assay endpoint is annotated to the lyase intended target family, where subfamily is HMG-CoA synthase.
# Human hepatocyte cultures were treated daily for two consecutive days with fresh dosing solutions containing appropriate concentrations of the 320 ToxCast chemicals (chemical identities were blinded to CellzDirect and other ToxCast collaborators), vehicle control (0.2% DMSO), and positive control inducers as summarized in Table 1. Due to the large number of treatment groups and chemicals examined, the ToxCast chemicals were divided into two groups (spanning two independent cultures of hepatocytes from separate donor preparations (Hu778: ToxCast plates 1 and 2; Hu776: ToxCast plates 3 and 4). Each preparation of human hepatocyte cultures was treated with respective vehicle control, medium only control, set of six positive controls/reference chemicals for the five hepatic receptor pathways, and a subset of eight of the ToxCast chemicals (indoxacarb, pyrithiobac-sodium, norflurazon, cyhalofop-butyl, methomyl, thiram, acetochlor, and propiconazole). These replicate data, coupled with internal replicates designed within the blinded ToxCast chemical library, provided additional data to evaluate interindividual differences between hepatocyte preparations and their potential impact on chemical profiles.Cell morphology and integrity were evaluated using phase-contrast microscopy as an indicator of hepatocyte cell health (Tyson & Green, 1987). Cultures for each treatment group (i.e., media, vehicle [0.2% DMSO], positive control inducers [multiple concentrations], and the ToxCast chemicals [multiple concentrations]) were observed and cell morphology was assessed relative to vehicle control cultures at each harvest time point (0, 6, 24, or 48 h). […] Images were evaluated at the conclusion of the study to assess changes in cell integrity and account for the effects of chemical exposure on uncharacteristic changes in concentration-dependent gene expression profiles. The results from these determinations of apparent cytotoxicity were annotated (yes/no) alongside the corresponding qNPA data for reference.At the conclusion of each treatment period, hepatocyte cultures (96-well) were washed with 1 volume of HBSS, lysed by addition of 25 ul ArrayPlate lysis buffer (HTG, Tucson, AZ), and 70 ul/well of Denaturation Oil, denatured by incubation at 95C for 10 min, and frozen at approximately -70C until analysis by nuclease protection assay (qNPA) (Roberts et al., 2007). For qNPA analysis, cell lysates were thawed at 50C for approximately 30 min, qNPA probes were added, and samples were incubated at 95C for 10 min to begin the detection process by denaturing the target RNA, dissociating the duplexes and secondary structure hybridization. At the conclusion of the hybridization period, S1 nuclease reagent was added to each sample to digest all nonprotected nucleotides at 50C for 60-90 min. […]
Structure (SMILES),outcome,AC50
OCCOc1ccccc1,inactive,
Oc1cc(Cl)ccc1Oc1ccc(Cl)cc1Cl,inactive,
CNC(=O)CSP(=S)(OC)OC,inactive,
[2H]C1([2H])[n+]2ccccc2-c2cccc[n+]2C1([2H])[2H],inactive,
COC(=O)c1ccccc1S(=O)(=O)NC(=O)Nc1nc(C)nc(OC)n1,inactive,
N#Cc1c(Cl)c(Cl)c(Cl)c(C#N)c1Cl,inactive,
CCS(=O)(=O)c1cccnc1S(=O)(=O)NC(=O)Nc1nc(OC)cc(OC)n1,inactive,
O=C(O)COc1ccc(Cl)cc1Cl,,22.5 nM (active)
COc1cc(OC)nc(NC(=O)NS(=O)(=O)c2cc(NC=O)ccc2C(=O)N(C)C)n1,inactive,
O=C(O)C(F)(F)C(F)(F)C(F)(F)C(F)(F)C(F)(F)C(F)(F)C(F)(F)F,inactive,
C#CCN1C(=O)COc2cc(F)c(N3C(=O)C4=C(CCCC4)C3=O)cc21,inactive,
O=[N+]([O-])/N=C1\NCCN1Cc1ccc(Cl)nc1,inactive,
COP(=O)(OC)OC=C(Cl)Cl,inactive,
CNC(=O)Oc1cccc(N=CN(C)C)c1,inactive,
O=C(O)CCCOc1ccc(Cl)cc1Cl,inactive,
Oc1ccc(Cl)cc1Cc1ccccc1,inactive,
